TRb SRC2 PPI: disrupts binding of human TR beta to SRC2. P10828. TRbeta-SRC2 peptide binding, fluorescence polarization; receptor liganded with 1 µM T3. Potency, µM (series often up to 106 µM), for the others: at the top dose activity change, negative = inhibition, usual class: inhibitors. hit rate 0.065% among 280,000;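 also: plate controls were bound peptide for no effect and peptide without receptor for full effect; nearly all actives have a fitted effect of over 50% in size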
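Quantitative HTS by FP: 0.6 uM TRb LBD, 20 nM labeled SRC2 20-mer, 1 uM T3, 5% DMSO; 5 hr ambient incubation; % activity per concentration and potencies from concentration series.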
Tau fibril ThT: tau fibrillization inhibition (ThT binding); P10636; recombinant tau K18 P301L, heparin-induced fibrillization, ThT fluorescence; Potency, µM (doses to about 57.4 µM), without a hit: at the top dose activity, negative = inhibition, most hits filed as inhibitors; hit rate 2.1% among 270,000; AID 1460; also: nearly all actives have a fitted effect of over 55% in size
Target sequence (P10636 561-689 P618L limits assumed): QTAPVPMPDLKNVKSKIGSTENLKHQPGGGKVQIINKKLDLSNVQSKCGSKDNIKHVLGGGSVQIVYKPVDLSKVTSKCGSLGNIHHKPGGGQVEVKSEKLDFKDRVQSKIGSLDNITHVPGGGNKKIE
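Tau K18 P301L fragment (15 uM unlabeled plus 0.24 uM Alexa 594-labeled) in 100 mM sodium acetate pH 7 with compound, fibrillization induced by 20 uM heparin for 6 hr at 37 C. Thioflavin T (30 uM) added, fluorescence read after 1 hr (ex 450, em 510 nm).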
Tau fluor counter: counter-screen for tau fibril formation inhibitors | AID 1463 | Potency, µM (doses to about 57.7 µM), without a hit: top-dose activity change, negative = decrease | hit rate 0.93% among 280,000 | tau K18 P301L Alexa594 fluorescence, heparin fibrillization; also: nearly all actives have a fitted effect of over 55% in size
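Human tau K18 P301L (15 uM unlabeled, 0.24 uM Alexa 594-labeled) in 100 mM sodium acetate pH 7 with 20 uM heparin, 6 hr at 37 C. ThT 30 uM added, 1 hr ambient; Alexa 594 FP and total fluorescence read at 555/632 nm.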
TexasRed fluor: counter-screen for TRb-SRC2 inhibitors: fluorescence interference; TRb/SRC2 Texas Red total fluorescence interference; Potency, µM (highest dose often 106 µM), for the others: top-dose fluorescence change, negative = quenching; AID 1479; hit rate 0.29% among 280,000; active = well fitted curve in either direction with a large enough effect; inconclusive = small, poorly fitted or top-dose-only effect
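Human TRβ ligand-binding domain (0.6 uM) and Texas Red SRC2 peptide (20 nM) in Tris buffer with 1 uM T3 and 5% DMSO were incubated with pinned compound for 5 hr at ambient temperature. Total fluorescence was computed as S + 2P (555/632 nm).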
RGS12 GoLoco inh: inhibitors of human Gai1-RGS12 GoLoco interaction (red fluorophore); hit rate 0.44% among 230,000; AID 880; Gai1:RGS12 GoLoco peptide FP, rhodamine, 10 min; Potency, µM (titrated, usually from 61.6 µM), for the others: at the highest dose activity, negative = inhibition, most hits filed as inhibitors; P63096; active = well fitted inhibition curve with a large enough effect, not every such curve was filed as active; inactive = no such curve, though single readings can be large or run the other way; also: nearly all actives have a fitted effect of over 30% in size
Target sequence (P63096 whole entry, looked up): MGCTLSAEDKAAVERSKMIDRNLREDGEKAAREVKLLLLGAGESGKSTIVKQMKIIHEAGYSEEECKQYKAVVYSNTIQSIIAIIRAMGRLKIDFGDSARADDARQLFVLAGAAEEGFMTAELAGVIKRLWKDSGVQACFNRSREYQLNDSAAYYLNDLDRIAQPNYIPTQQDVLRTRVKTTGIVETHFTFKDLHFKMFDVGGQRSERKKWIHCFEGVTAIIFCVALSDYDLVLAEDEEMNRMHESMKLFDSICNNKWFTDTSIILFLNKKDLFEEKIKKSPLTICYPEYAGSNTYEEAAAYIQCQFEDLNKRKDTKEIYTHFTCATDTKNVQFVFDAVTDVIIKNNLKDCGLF
Tau FP inhib: tau fibrillization inhibition (FP). P10636. K18 P301L tau heparin fibrillization, Alexa594 FP, 6 h. hit rate 0.39% among 280,000. Potency, µM (series often up to 57.7 µM), for the others: top-dose activity, negative = inhibition, actives largely listed as inhibitors; also: nearly all actives have a fitted effect of over 55% in size
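Recombinant K18 P301L […], labeled with Alexa 594 at 0.24 uM over 15 uM unlabeled; heparin inducer 20 uM final; 37 C, 6 hr; FP endpoint.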
The depositor's hits bear a star; ? = inconclusive; . = not tested or not shown; [ ] = remark or other dose. The list is not random: actives were taken first. Their share in the collection is about 3.2%. Unless noted, calls follow the shape of the dose curve; as a rule, active = well fitted curve in the direction sought with a large enough effect; inconclusive = small, poorly fitted or top-dose-only effect, or another doubt; inactive = no such curve, though single readings can be large; an effect the other way counts as inactive or inconclusive. Unless noted, % is scaled to controls: 0 for no effect and ±100 for the full control effect; potency is read from the fitted curve at half-maximal effect.

SMILES	TRb SRC2 PPI	Tau fibril ThT	Tau fluor counter	TexasRed fluor	RGS12 GoLoco inh	Tau FP inhib
Cc1ccc(C(=O)Oc2csc(=S)n2C(=O)c2ccc(C)cc2)cc1	2%	10µM*	-30%	-12%	23%	?
O=C1CC(SC(=NCc2ccc3c(c2)OCO3)Nc2ccccc2)C(=O)N1 (stereo unspecified)	-7%	-17%	-27%	-2%	3%	?
CCCCc1ccc(NC(=S)Nc2ccc(Nc3ccc(OC)cc3)cc2)cc1	7%	8.9µM*	7.9µM*[quencher]	0%	5%	?
CC(C)(C)c1cc(C(C)(C)C)c(O)c(C(C)(C)C)c1	3%[201 µM]	.	.	3%[201 µM]	.	.
CCOC(=O)Cc1c(C)c2ccc(N(CC)CC)cc2oc1=O	?	14µM*	-29%	-8%	.	?
Cc1ccc(CNC(=O)CSc2ncc(S(=O)(=O)c3ccc(Br)cc3)c(=O)[nH]2)cc1	-27%[53 µM]	-15%	-8%	0.4µM*[quencher]	.	9%
CC(C)C1C(=O)N(S(C)(=O)=O)[C@H]2CCN(C(=O)/C=C/CN3CCCCC3)[C@@H]12 (stereo partly specified)	-4%	.	.	-9%	.	.
CC(=O)Nc1ccc(NC(=O)c2ccc3c(c2)NC(=O)c2ccccc2S3)cc1	6%	?	?	10%	.	-3%
O=C(Cc1ccccc1)NCC(=O)OCC(=O)c1ccc([N+](=O)[O-])cc1	-7%	?	-8%	3%	7%	?
NC(=O)C1=CN(C2OC(COP(=O)(O)OP(=O)(O)OC[C@H]3O[C@@H](n4cnc5c(N)ncnc54)[C@H](OP(=O)(O)O)[C@H]3O)C(O)C2O)C=CC1 (stereo partly specified)	6%	-7%	-11%	1%	-11%	2%
NCCCC[C@H](NC(=O)CNC(=O)[C@@H]1CCCN1C(=O)[C@H](Cc1ccc(O)cc1)NC(=O)CN)C(=O)N[C@@H](Cc1ccccc1)C(=O)O	1%	.	.	-1%	.	.
CCN1C(=O)[C@H]2[C@H]3[C@H](O)[C@H](O)C/C(=N/OC[C@@H]4O[C@H](c5ccccc5)C=C[C@@H]4Oc4ccc(OC)cc4)[C@@H]3CC[C@@H]2C1=O	-11%[11.2 µM]	-10%[11.5 µM]	-8%[11.6 µM]	?	.	3%[11.6 µM]
Cc1cccc(C2(c3cccc(C)c3)CC2C(=O)NCC2CCCO2)c1 (stereo unspecified)	7%	1%	7%	-1%	11%	12%
O=C(NCc1ccccc1)c1nc(-c2ccc(Cl)cc2)n2c1CCCCC2	-4%	-3%	0%	20µM*[quencher]	.	-5%
O=C(CSc1nnnn1-c1ccccc1)Nc1ccc(N2CCOCC2)c(Cl)c1	-3%	-1%	-25%	-1%	7.1µM*	12%
CCCCCCCCCCCCCCC(C(=O)O)C(O)(CC(=O)OC)C(=O)O (stereo unspecified)	-6%	-4%	11%	-41%	-2%	12%
C[C@H]1Cc2c(-c3ccccc3)nc3c(c2CO1)CN(C(=O)c1ccco1)CC3	-2%[11.2 µM]	1%[11.5 µM]	-4%[11.6 µM]	-4%[11.2 µM]	3%[14.2 µM]	-5%[11.6 µM]
COc1ccc(Cl)cc1Nc1nc(-c2sc(NC(=O)c3ccco3)nc2C)cs1	12%	?	?	-1%	43%	16%
CCOc1cccc(C2Nc3ccccc3-c3cc(C)nn32)c1O (stereo unspecified)	-12%	-16%	-30%	0.0004µM*[quencher]	.	1%
c1ccc([C@H](CCN2CCCC2)c2ccccn2)cc1	.	.	.	.	0%[14.2 µM]	.
O=C(O)CCNc1cc2ccccc2cc1C(=O)O	-4%	16µM*	-25%	-2%	-40%	?
CC(=O)OCC(=O)[C@]12OC(C)(C)O[C@@H]1C[C@H]1[C@H]3CC=C4C[C@@H](O)CC[C@]4(C)[C@H]3CC[C@]12C	.	.	.	.	4%[14.2 µM]	.
CC(C)(C)c1ccc(C(=O)Nc2ccc(N3CCOCC3)cc2)cc1	1%	4.5µM*	?	-5%	-2%	-12%

Assay outcomes from PubChem.
